# According to PubChem BioAssay (NCATS):
# Results filed as inconclusive are left out. Where a call stands in place of a potency, no number is given. Calls of active or inactive are those of the source. Calls come from the whole dose curve; as a rule, active = well fitted inhibition curve with a large enough effect; inconclusive = small, poorly fitted or top-dose-only effect; inactive = no such curve, though single readings can be large or run the other way.
# Assay: Counterscreen for APE1 Inhibitors: Fluorescent Dye Displacement Validation Assay (AID 1707)
# Settings: fluorescent dye displacement from DNA; series mostly up to 57.1 µM
# Procedure, shortened: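 Reaction mixture of 250 nM Thiazole Orange and 50 nM double-stranded abasic-site DNA was dispensed, compounds were pin-transferred, and fluorescence was read at endpoint (480 nm ex, 540 nm em). Reduced fluorescence indicated dye displacement by DNA binding.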
row,SMILES,Potency
1,Oc1cc2c(cc1O)CN(C(=S)NCCc1ccc(Cl)cc1)CCC2,inactive
2,CC1(C)CCC=[N+]1[O-],inactive
3,CNCC[C@H](Oc1ccc(C(F)(F)F)cc1)c1ccccc1,inactive
4,CC12C(=O)OC(=O)C1(C)C1CCC2O1 (stereo not drawn),inactive
5,COc1cc(C(O)CO)ccc1OS(=O)(=O)O (stereo not drawn),inactive
6,COc1ccccc1CNCCCCCCNCCCCCCCCNCCCCCCNCc1ccccc1OC,inactive
7,O=C(Nc1cccc(C(=O)Nc2ccc(S(=O)(=O)O)c3cc(S(=O)(=O)O)cc(S(=O)(=O)O)c23)c1)Nc1cccc(C(=O)Nc2ccc(S(=O)(=O)O)c3cc(S(=O)(=O)O)cc(S(=O)(=O)O)c23)c1,inactive
8,COc1cc2nc(N3CCN(C(=O)OCc4ccccc4)C(C(=O)NC(C)(C)C)C3)nc(N)c2cc1OC (stereo not drawn),inactive
9,O=c1[nH]c2cc([N+](=O)[O-])c([N+](=O)[O-])cc2[nH]c1=O,inactive
10,O=S(=O)(c1cccc2c(I)cccc12)N1CCCNCC1,inactive
11,Clc1ccc(N2CCN(Cc3c[nH]c4ncccc34)CC2)cc1,inactive
12,O=C(O)[C@@H]1C[C@@H](C(=O)O)N1,inactive
13,N#C/C(=C\c1ccc(O)c(O)c1)C(=O)NCc1ccccc1,inactive
14,CCCCCCCCCCCCCCCCCC(=O)NCC(COP(=O)([O-])OCC[N+](C)(C)C)OCC (stereo not drawn),inactive
15,Oc1ccccc1O,inactive
16,CN1CCC[C@H]1c1cccnc1,inactive
17,O=C(O)c1cc(=O)c2c(Cl)cc(Cl)cc2[nH]1,inactive
18,O=C(Nc1ccccc1)c1cc([N+](=O)[O-])ccc1Cl,inactive
